Screening results (PubChem BioAssay)
HT1080 IDH1KD tx: kills HT-1080 cells with IDH1 knockdown; HT-1080 IDH1 knockdown viability, ATP luminescence, 48 h; hit rate 2% among 360,000; Potency, µM (doses to about 46.1 µM), without a hit: at the highest dose activity, negative = toxicity, most hits filed as cytotoxic;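 note: potency is the fitted concentration of half-maximal effect; 0% = DMSO wells and -100% = cell-free medium wells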
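Luminescent ATP read-out (CellTiter-Glo, 10 min at room temperature) after 48 h compound exposure at 37 °C gave viability of IDH1-knockdown HT-1080 cells. Activity was normalised to DMSO and cell-free wells, then fitted as concentration-response curves.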
IL-1B inflam inh: inflammasome signaling inhibition, IL-1 beta readout. THP-1 LPS/ATP IL-1B secretion, AlphaLISA, 16 h; active compounds read low. activity change, % at 57.5 µM. hit rate 4.7% among 360,000. AID 743279; in the data active = activity change below about -50%; inconclusive = mostly about -30% to -49%
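THP-1 cells pretreated 1 hr with compounds (up to 57.5 uM final), then stimulated with LPS (250 ng/mL final) plus ATP (1.25 mM final); secreted IL-1B measured by AlphaLISA after 16 hr, decreased signal indicating inhibition.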
DT40 TDP1 no CPT: qHTS for Inhibitors of human tyrosyl-DNA phosphodiesterase 1 (TDP1): qHTS in cells in absence of CPT. DT40 Tdp1-/- hTDP1 cells, no CPT, ATP luminescence, 48 h. Potency, µM (series often up to 46.2 µM), for inactives: top-dose activity change, negative = growth inhibition, actives largely listed as inhibitors. hit rate 15% among 420,000; note: potency is the fitted concentration of half-maximal effect; nearly all actives have a fitted effect of over 55% in size
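A cellular qHTS used chicken DT40 cells lacking endogenous Tdp1 but carrying stably transfected human TDP1. Compounds were applied without camptothecin, and cell growth kinetics were judged by ATP-dependent luminescence after ≥48 hr.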
TDP1 cell CPT: DT40-hTDP1 cell growth loss with CPT. chicken DT40 Tdp1-/-;hTDP1 cells + 20 nM CPT, ATP luminescence, 48 h. Potency, µM (highest dose often 46.2 µM), without a hit: at the top dose activity change, negative = growth inhibition, actives largely listed as inhibitors. hit rate 12% among 420,000. AID 686979; note: potency is the fitted concentration of half-maximal effect; nearly all actives have a fitted effect of over 55% in size
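Cell growth measured by CellTiter-Glo luminescence after a minimum 48 h, 37 C compound exposure with 20 nM CPT in Tdp1-knockout DT40 cells stably expressing hTDP1, seeded 400/well; qHTS titration format.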
HT1080NT lethal: kills 2HG-producing HT-1080-NT fibrosarcoma cells; HT-1080-NT fibrosarcoma viability, CellTiter-Glo ATP luminescence, 48 h; AID 686970; hit rate 1.6% among 360,000; Potency, µM (titrated, usually from 46.1 µM), for the others: at the top dose activity, negative = less viability, most hits filed as cytotoxic;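 note: NT is the 2HG producing partner of a matched IDH1 knockdown line; potency is the fitted concentration of half-maximal effect; 0% = DMSO-treated cells and -100% = media-only wells without cells; nearly all actives have a fitted effect of over 55% in size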
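Compounds were tested in concentration-response format on HT-1080-NT cells for 48 hours at 37 degrees C. Cell viability came from CellTiter-Glo luminescence; curves were classified by r2, response magnitude and activity.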
The depositor's hits bear a star; ? = inconclusive; . = no result given; [ ] = another dose, or the depositor's remark. This is a sample that favours compounds with a hit; in the whole collection about 19% have one here. Unless noted, calls come from the whole dose curve; as a rule, active = well fitted curve in the direction sought with a large enough effect; inconclusive = small, poorly fitted or top-dose-only effect, or another doubt; inactive = no such curve, though single readings can be large; an effect the other way counts as inactive or inconclusive. Unless noted, % is set by controls: 0 for no effect and ±100 for the full control effect.

SMILES	HT1080 IDH1KD tx	IL-1B inflam inh	DT40 TDP1 no CPT	TDP1 cell CPT	HT1080NT lethal
CCc1ccccc1N1CC(c2nc3ccccc3n2CC(C)C)CC1=O (stereo unspecified)	.	.	21µM*	15µM*	.
COc1ccc(N2C(=O)CC(Sc3nccc(C)n3)C2=O)c(OC)c1 (stereo unspecified)	4%	18	?	?	9%
O=C(COC(=O)C1CCCC1)Nc1ncc(Cl)cc1Cl	4%	11	0%	-4%	-1%
CC(NS(=O)(=O)OCC(Cl)(Cl)Cl)c1ccc(C(C)(C)C)cc1 (stereo unspecified)	29µM*	-72*	?	16µM*	?
CCC/C=N/NC(=O)c1ccccc1O	7%	11	0%	23%	2%
CN1CCN(c2ccccc2NC(=O)c2ccc([N+](=O)[O-])o2)CC1	-6%	-9	9.2µM*	7.3µM*	1%
CC(=O)Nc1ccc(NC(=O)CSc2ccc3nnc(-c4ccccn4)n3n2)cc1	2%	-2	4%	0%	4%
CCOC(=O)c1cc([N+](=O)[O-])sc1NC(=O)c1ccc(S(=O)(=O)N2CC3(C)CC2CC(C)(C)C3)cc1 (stereo unspecified)	-10%	56	2.6µM*	2.3µM*	5%
Cc1cccc(N2CCN(C(=O)c3noc4c3CCCCC4)CC2)c1C	.	.	-51%	?	.
COc1ccc(-c2[nH]ncc2/C=C(\C#N)C(=O)NC2CC2)cc1	7%	-21	?	?	1%
CCn1cc(C(=O)N2CCN(c3cc(Cl)ccc3C)CC2)c(=O)c2cc(S(=O)(=O)N3CCOCC3)ccc21	.	.	?	-9%	.
COc1ccccc1CNC(=O)C(C)NS(=O)(=O)c1ccc(Br)cc1 (stereo unspecified)	-4%[9.24 µM]	9	?	-11%	0%
CCCCCNC(=O)CCCCCn1c(=O)[nH]c2ccsc2c1=O	.	.	-4%	4%	.
COc1cccc(C(=O)Oc2ccc(/C=N/Nc3ccc(C(=O)O)cc3)cc2OC)c1	-11%	-1	29µM*	?	-28%
COC(=O)c1sc2nc(C)cc(C)c2c1N	0%	-24	-7%	-24%	3%
CCCCNS(=O)(=O)c1ccc(N2CCCCS2(=O)=O)cc1	.	.	23µM*	?	.
O=C1C=C(NCc2ccc(Cl)cc2)CC(c2ccco2)C1 (stereo unspecified)	?	-2	?	23µM*	-29%
CCN1C(=O)[C@H]2[C@@H](c3ccc(C(F)(F)F)cc3)N[C@]3(CCCN(Cc4ccccc4)C3=O)[C@H]2C1=O	-3%	-20	16µM*	21µM*	-10%
CCC1(C)NC(=O)N(CC(=O)Nc2cc(C)on2)C1=O (stereo unspecified)	1%	1	-7%	-5%	0%
COc1ccccc1-c1cncnc1NCCN1CCOCC1	.	.	5.2µM*	7.3µM*	.
Cc1occc1C(=O)Nc1cccc(-c2nc(CNC(=O)c3ccc(N4CCCCC4)cc3)c(C)o2)c1	.	.	18µM*	?	.
CCN(CC)C(=O)Oc1ccc2ccccc2c1Br	?	-60*	?	-6%	?
COc1ccc(CNC(=O)COC(=O)c2nc3nc(C)cc(C)n3n2)cc1	18%	30	3%	3%	4%
Oc1c(Br)cc(Br)cc1C=Nc1cccnc1	-5%	10	21µM*	?	-10%
COc1ccccc1NS(=O)(=O)c1cc(NC(=O)c2ccncc2)ccc1N1CCOCC1	1%	31	12µM*	12µM*	2%
C=CC[n+]1c(-c2ccc(Cl)cc2Cl)csc1Nc1ccc(NC(C)=O)cc1	18µM*	-80*	21µM*	?	?
CCN(Cc1ccncc1)Cc1ccc2c(c1)CN(C(=O)c1ccccc1)CCO2	.	.	-15%	6%[9.04 µM]	.
C=CCn1c(C)cc(C(=O)COC(=O)c2ccc3c(c2)NC(=O)CS3)c1C	-25%	?	16µM*	?	-25%
COc1ccc(OC)c(/C=C/C(=O)OCC(=O)Nc2cccc(C(C)=O)c2)c1	20%	8	?	16µM*	17%
